SW480 rereplic = DNA re-replication induction in SW480 cells; SW480 DNA re-replication, Hoechst DNA content imaging, 48 h; Potency, µM (titrated, usually from 46.1 µM), hits mostly activators; 340,000 tested, 1.8% active; AID 624297; note: nearly all actives have a fitted effect of over 55% in size
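250 cells/well; 23 nL cpd via pin tool; 48 hr, 37 C, 5% CO2; Hoechst 40 min; imager read of total nuclear intensity, ex 405/em 500-530 nm.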
MCF10A rerep = induces DNA re-replication in MCF 10a normal breast cells; 350,000 tested, 2.9% active; Potency, µM (top dose mostly 46.1 µM), most hits filed as activators; MCF 10A DNA re-replication, Hoechst nuclear intensity, 48 h; note: nearly all actives have a fitted effect of over 50% in size
VP16 counter = inhibits Gal4-VP16 luciferase reporter, ROR gamma counter-screen; Drosophila S2 Gal4-VP16 UAS-luciferase, luminescence, 20 h; Potency, µM (series often up to 53.6 µM), most hits filed as inhibitors; 310,000 tested, 3.5% active;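 note: Gal4-VP16 expression switched on by copper sulfate through the metallothionein promoter; nearly all actives have a fitted effect of over 50% in size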
RORgamma inh = ROR gamma (mouse) transcription inhibition | Drosophila S2 Gal4-RORgamma UAS-luciferase reporter, 20 h | Potency, µM (top dose mostly 53.6 µM), actives largely listed as inhibitors | 310,000 tested, 5.4% active; note: nearly all actives have a fitted effect of over 60% in size
Target sequence (P51450 whole entry, looked up, the tested form may be a part): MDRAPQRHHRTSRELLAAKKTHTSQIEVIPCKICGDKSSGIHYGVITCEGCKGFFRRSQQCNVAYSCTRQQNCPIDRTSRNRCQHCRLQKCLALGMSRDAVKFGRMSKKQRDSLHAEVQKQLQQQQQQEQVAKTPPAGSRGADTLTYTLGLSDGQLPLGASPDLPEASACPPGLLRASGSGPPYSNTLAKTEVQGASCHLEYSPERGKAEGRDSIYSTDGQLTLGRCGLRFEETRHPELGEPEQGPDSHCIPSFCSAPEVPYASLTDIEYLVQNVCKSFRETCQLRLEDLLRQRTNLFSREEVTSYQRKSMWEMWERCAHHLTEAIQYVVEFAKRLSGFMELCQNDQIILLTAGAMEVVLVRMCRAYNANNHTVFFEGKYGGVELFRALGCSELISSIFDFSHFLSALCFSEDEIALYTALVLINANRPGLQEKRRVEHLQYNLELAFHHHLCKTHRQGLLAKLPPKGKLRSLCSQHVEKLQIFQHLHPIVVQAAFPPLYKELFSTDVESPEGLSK
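Read-out: Photinus luciferase luminescence; inhibitors lower reporter signal. Insect Schneider cells with Gal4-ROR gamma fusion under metallothionein promoter, UAS reporter; 700 uM final copper sulfate induction, 20 hr, ambient temperature.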
IL-1B inflam inh = blocks inflammasome-driven IL-1 beta release | activity change, % at 57.5 µM | 360,000 tested, 4.7% active | THP-1 LPS/ATP IL-1B secretion, AlphaLISA, 16 h; hits give low values; in the data active = activity change below about -50%; inconclusive = mostly about -30% to -49%
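Secreted IL-1B measured by AlphaLISA bead assay after 16 h compound exposure of THP-1 cells; compounds (final up to 57.5 uM) added 1 h before LPS (250 ng/mL) and ATP (1.25 mM) stimulation; lower signal means less secretion.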
A number is an active result; i = inactive; ? = inconclusive; nt = not tested or not shown; [ ] = remark or other dose. This is a sample that favours compounds with a hit; in the whole collection about 11% have one here. Unless noted, calls come from the whole dose curve; as a rule, active = well fitted curve in the direction sought with a large enough effect; inconclusive = small, poorly fitted or top-dose-only effect, or another doubt; inactive = no such curve, though single readings can be large; an effect the other way counts as inactive or inconclusive.

SMILES	SW480 rereplic	MCF10A rerep	VP16 counter	RORgamma inh	IL-1B inflam inh
Cc1ccc(NC(=O)Cn2nnc(C(=O)NCCc3ccccc3)c2N)c(C)c1	?	i	i	i	i
CCN(CCO)c1ncnc2c1sc1nc(CC(C)C)c3c(c12)CC(C)(C)OC3	i	?	i	i	i
Cc1cc(C)n(CC(=O)N/N=C/c2cccs2)n1	i	i	?	i	i
CCCCn1c(N)c(N(CC(C)C)C(=O)c2ccc(Br)s2)c(=O)[nH]c1=O	i	i	i	i	i
COc1ccc(N2CSC(=S)N(c3ccc(OC)cc3)C2)cc1	nt	nt	nt	nt	i
CCc1noc(C)c1C(=O)Nc1nc(-c2ccc(OC)c(OC)c2)cs1	?	i	nt	nt	?
O=c1c2ccccc2nc(/C=C/c2ccc([N+](=O)[O-])o2)n1CCCO	4.5µM	4.5µM	7.1µM	8.9µM	-111
CCNC(=S)N(Cc1cc2cc(C)cc(C)c2[nH]c1=O)C1CCCC1	i	i	i	i	i
O=C(Nc1ccc2ccccc2c1)c1ccc(Cl)cc1Cl	i	i	?	7.9µM	?
COc1cc(C(=O)N2CCN(c3ncnc4sc(C)c(C)c34)CC2)cc(OC)c1OC	i	i	3.98µM	?	i
COc1ccc(Cc2nnc(NC(=O)c3cc(OC)cc(OC)c3)s2)cc1	i	13µM	i	i	i
COc1cccc(OC)c1OCCCOc1c(OC)cccc1OC	i	i	i	i	i
c1ccc(-c2[nH]ncc2-c2ccnc3ccccc23)nc1	nt	nt	3.2µM	2µM	nt
CC1CCCN(C(=S)SCC(=O)c2cc(Br)cc(Br)c2O)C1 (stereo not given)	i	?	i	?	i
COc1ccc(/C=C/C(=O)Nc2ccccc2F)cc1S(=O)(=O)N1CCOCC1	?	?	nt	nt	-87.9
O=C(NCC1OCCc2ccccc21)c1ccc(NC(=O)c2ccccc2Cl)cc1 (stereo not given)	i	i	?	i	-73
CC(C)(C)c1cc(OS(C)(=O)=O)ccc1O	i	i	?	i	i
O=C(NCC(=O)N1CCCC(C(F)(F)F)C1)c1ccc2ccccc2c1 (stereo not given)	18µM	i	nt	nt	i
C=N[C@H](C(=O)N[C@@H]1C(=O)N2[C@@H]1SC(C)(C)[C@@H]2C(=O)O)c1ccccc1	nt	nt	i	i	nt
COc1ccc(NC(=O)N(C)C[C@H]2Oc3ncc(Br)cc3C(=O)N([C@H](C)CO)C[C@@H]2C)cc1	nt	nt	nt	nt	i
COc1cc(C2c3cc4c(cc3C(O)C3COCC23)OCO4)cc(OC)c1OC (stereo not given)	13µM	?	nt	nt	i
CC(=O)Nc1ccccc1OCCCN1CCC(C(O)(c2ccccc2)c2ccccc2)CC1	nt	nt	nt	nt	i
Nc1c(N(CCC2=CCCCC2)C(=O)COc2ccc(F)cc2)c(=O)[nH]c(=O)n1Cc1ccccc1	i	16µM	nt	nt	?
Cc1ccc(-c2cc(C(F)F)n3ncc(C(=O)N4CCc5ccccc54)c3n2)cc1	7.3µM	2.6µM	i	i	i
CCCCCCSc1cc(-c2nc3cc(C)ccn3c2NCCCC)ccc1OC	i	?	nt	nt	-87
SMILES	SW480 rereplic	MCF10A rerep	VP16 counter	RORgamma inh	IL-1B inflam inh
O=C(c1ccccc1)[C@@H]1[C@@H]2C(=O)N(c3ccc(F)cc3)C(=O)[C@@H]2C2CCCN21 (stereo not given in full)	?	?	?	?	-59
Cc1ccc(NC(=S)N2CCCC2)cc1Cl	i	i	?	15.8µM	i
O=C(CC[C@H]1O[C@@H](n2cnc3c(NC(=O)c4ccccc4)ncnc32)[C@H](O)[C@@H]1O)NCc1nc2ccccc2[nH]1	nt	nt	nt	nt	i
CCOC(=O)CN1C=C(c2ccc3ccccc3n2)C(C[N+](=O)[O-])c2ccccc21 (stereo not given)	?	16µM	i	i	i
CC(=O)Nc1cc(C(F)(F)F)ccc1Oc1cccc(Br)c1	?	?	13µM	?	?
COc1ccc(CCn2c(N)c(S(=O)(=O)c3cccs3)c3nc4ccccc4nc32)cc1OC	i	i	i	i	-55

Compound activity from PubChem BioAssay.
